# Test results: publication PMC7862700, “An all-to-all approach to the identification of sequence-specific readers for epigenetic DNA modifications on cytosine”
# Assays:
# Assay in all cases: DAPPL (digital affinity profiling via proximity ligation, sequencing); 10 mM Tris-HCl pH 7.5, 50 mM NaCl, 1 mM DTT, 4% glycerol, room temperature, 30 min; GST-TFs on glutathione beads, 16-mer random dsDNA library, 0.1% formaldehyde crosslink after washing; high values mean tight binding
# Settings in all cases: protein: recombinant; tags: N-terminal GST; dsDNA, one strand shown
# [1] = molecular target: T1, ERF (Homo sapiens, UniProt P50548 1-548)
# T1 sequence: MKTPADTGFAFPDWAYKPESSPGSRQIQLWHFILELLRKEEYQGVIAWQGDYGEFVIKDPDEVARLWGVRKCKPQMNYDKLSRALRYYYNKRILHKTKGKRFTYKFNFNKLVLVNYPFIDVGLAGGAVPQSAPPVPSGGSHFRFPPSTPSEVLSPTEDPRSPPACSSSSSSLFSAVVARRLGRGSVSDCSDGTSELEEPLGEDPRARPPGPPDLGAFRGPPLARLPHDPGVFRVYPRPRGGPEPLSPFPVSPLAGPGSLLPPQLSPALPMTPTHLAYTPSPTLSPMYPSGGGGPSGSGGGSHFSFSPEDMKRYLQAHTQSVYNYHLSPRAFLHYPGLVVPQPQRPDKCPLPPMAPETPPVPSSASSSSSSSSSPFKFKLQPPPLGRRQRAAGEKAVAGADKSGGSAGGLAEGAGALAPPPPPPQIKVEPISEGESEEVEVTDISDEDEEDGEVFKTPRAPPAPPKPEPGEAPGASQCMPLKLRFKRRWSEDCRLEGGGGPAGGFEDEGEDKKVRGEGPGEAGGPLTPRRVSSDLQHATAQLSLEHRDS
# Procedure, shortened: (§1)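 Binding signal is each hexamer's read frequency for a factor divided by its frequency in the tag-only sample. The factors were GST-fused human transcription factors from yeast, captured on glutathione beads, DNA-barcoded and pooled with that sample. Pools were incubated with 200 nmole of a random double-stranded 16-mer DNA library in Tris/NaCl/DTT/glycerol buffer at room temperature for 30 min, then washed, crosslinked with 0.1% formaldehyde, proximity-ligated with BsaI/T4 ligase (1 h, 37 °C), PCR-amplified and sequenced on an Illumina NextSeq500.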
# [2] = molecular target: T2, ETV3L (Homo sapiens, UniProt Q6ZN32 1-361)
# T2 sequence: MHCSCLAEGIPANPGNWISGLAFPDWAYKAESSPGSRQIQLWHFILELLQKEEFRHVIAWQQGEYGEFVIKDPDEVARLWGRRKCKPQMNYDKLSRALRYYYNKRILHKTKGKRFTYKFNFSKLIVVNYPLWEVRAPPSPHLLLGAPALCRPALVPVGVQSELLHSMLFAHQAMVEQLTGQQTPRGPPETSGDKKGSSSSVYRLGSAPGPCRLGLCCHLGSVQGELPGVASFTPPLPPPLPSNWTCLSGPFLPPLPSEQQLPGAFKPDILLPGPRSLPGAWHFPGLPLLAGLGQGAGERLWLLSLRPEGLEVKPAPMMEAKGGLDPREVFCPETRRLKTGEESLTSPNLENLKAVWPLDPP
# Procedure, shortened: as §1
# [3] = molecular target: T3, ETS2 (Homo sapiens, UniProt P15036 1-469)
# T3 sequence: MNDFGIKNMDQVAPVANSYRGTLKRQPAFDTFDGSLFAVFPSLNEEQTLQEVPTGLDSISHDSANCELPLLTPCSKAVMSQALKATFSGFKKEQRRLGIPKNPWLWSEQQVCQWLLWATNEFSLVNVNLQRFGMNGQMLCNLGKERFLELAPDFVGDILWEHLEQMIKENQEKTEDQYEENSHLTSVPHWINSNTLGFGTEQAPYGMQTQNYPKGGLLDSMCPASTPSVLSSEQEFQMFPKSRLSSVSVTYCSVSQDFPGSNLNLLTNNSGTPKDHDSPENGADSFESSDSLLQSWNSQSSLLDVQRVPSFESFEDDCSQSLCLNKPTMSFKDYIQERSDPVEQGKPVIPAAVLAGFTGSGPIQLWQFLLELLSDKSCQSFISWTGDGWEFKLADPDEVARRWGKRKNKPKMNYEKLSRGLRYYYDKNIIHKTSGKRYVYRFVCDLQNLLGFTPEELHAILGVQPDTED
# Procedure, shortened: as §1
# [4] = molecular target: T4, SPDEF (Homo sapiens, UniProt O95238 1-335)
# T4 sequence: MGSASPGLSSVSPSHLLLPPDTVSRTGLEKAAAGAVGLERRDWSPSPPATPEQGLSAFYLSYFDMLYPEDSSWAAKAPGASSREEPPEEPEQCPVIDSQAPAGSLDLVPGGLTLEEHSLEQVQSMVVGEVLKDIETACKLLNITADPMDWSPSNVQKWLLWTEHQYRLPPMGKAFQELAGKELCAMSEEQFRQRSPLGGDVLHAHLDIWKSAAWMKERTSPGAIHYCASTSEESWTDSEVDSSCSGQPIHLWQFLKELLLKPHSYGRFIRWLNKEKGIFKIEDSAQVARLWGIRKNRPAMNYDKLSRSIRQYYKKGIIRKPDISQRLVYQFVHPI
# Procedure, shortened: as §1
# [5] = molecular target: T5, ETV7 (Homo sapiens, UniProt Q9Y603 1-341)
# T5 sequence: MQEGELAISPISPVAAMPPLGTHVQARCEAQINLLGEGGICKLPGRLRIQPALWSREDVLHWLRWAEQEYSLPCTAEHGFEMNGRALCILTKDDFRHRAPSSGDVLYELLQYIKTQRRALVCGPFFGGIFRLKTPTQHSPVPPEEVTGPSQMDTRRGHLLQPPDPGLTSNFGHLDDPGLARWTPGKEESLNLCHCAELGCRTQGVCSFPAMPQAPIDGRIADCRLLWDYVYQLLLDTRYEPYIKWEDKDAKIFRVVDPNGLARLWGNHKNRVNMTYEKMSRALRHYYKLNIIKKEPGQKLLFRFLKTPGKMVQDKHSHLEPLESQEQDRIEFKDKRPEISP
# Procedure, shortened: as §1
# [6] = molecular target: T6, ELF5 (Homo sapiens, UniProt Q9UKW6-2 1-255)
# T6 sequence: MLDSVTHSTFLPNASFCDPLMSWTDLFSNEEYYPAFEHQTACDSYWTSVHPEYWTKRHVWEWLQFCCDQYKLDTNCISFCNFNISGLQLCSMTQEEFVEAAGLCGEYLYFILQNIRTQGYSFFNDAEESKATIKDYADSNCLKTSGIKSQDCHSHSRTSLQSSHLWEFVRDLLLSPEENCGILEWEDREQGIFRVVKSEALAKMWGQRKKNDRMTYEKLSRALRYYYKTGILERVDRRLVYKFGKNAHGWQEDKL
# Procedure, shortened: as §1
# [7] = molecular target: T7, ETV3 (Homo sapiens, UniProt P41162-2 1-143)
# T7 sequence: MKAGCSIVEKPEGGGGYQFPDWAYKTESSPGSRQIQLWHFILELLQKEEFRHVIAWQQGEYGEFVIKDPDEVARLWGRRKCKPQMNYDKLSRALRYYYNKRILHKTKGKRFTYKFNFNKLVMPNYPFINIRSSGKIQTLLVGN
# Procedure, shortened: as §1
# [8] = molecular target: ETV6 (Homo sapiens, UniProt P41212 1-452)
# Procedure, shortened: as §1
# ETV6, sequence (P41212 whole entry): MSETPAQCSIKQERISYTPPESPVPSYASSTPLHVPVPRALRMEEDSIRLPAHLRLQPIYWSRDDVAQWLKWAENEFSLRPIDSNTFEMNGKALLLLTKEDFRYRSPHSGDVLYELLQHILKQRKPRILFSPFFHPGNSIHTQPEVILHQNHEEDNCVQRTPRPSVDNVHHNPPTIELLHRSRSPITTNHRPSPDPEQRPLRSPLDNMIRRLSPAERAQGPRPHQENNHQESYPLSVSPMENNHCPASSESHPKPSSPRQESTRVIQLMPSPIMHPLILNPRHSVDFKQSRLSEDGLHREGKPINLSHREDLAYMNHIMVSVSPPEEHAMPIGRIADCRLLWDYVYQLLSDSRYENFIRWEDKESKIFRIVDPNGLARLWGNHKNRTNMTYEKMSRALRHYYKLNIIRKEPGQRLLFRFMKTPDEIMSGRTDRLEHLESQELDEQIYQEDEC
Sequence,binding signal [1],binding signal [2],binding signal [3],binding signal [4],binding signal [5],binding signal [6],binding signal [7],binding signal [8]
TGTTTT,"1.26 fold enrichment (6-mer frequency, TF over GST control)","1.37 fold enrichment (6-mer frequency, TF over GST control)","1.36 fold enrichment (6-mer frequency, TF over GST control)","1.41 fold enrichment (6-mer frequency, TF over GST control)","1.28 fold enrichment (6-mer frequency, TF over GST control)","1.48 fold enrichment (6-mer frequency, TF over GST control)","1.46 fold enrichment (6-mer frequency, TF over GST control)","1.39 fold enrichment (6-mer frequency, TF over GST control)"
AGCCTT,"1.21 fold enrichment (6-mer frequency, TF over GST control)","1.11 fold enrichment (6-mer frequency, TF over GST control)","1.07 fold enrichment (6-mer frequency, TF over GST control)","1.02 fold enrichment (6-mer frequency, TF over GST control)","1.1 fold enrichment (6-mer frequency, TF over GST control)","1.1 fold enrichment (6-mer frequency, TF over GST control)","1.18 fold enrichment (6-mer frequency, TF over GST control)","1.08 fold enrichment (6-mer frequency, TF over GST control)"
TTACAT,"1.41 fold enrichment (6-mer frequency, TF over GST control)","1.26 fold enrichment (6-mer frequency, TF over GST control)","1.34 fold enrichment (6-mer frequency, TF over GST control)","1.41 fold enrichment (6-mer frequency, TF over GST control)","1.2 fold enrichment (6-mer frequency, TF over GST control)","1.35 fold enrichment (6-mer frequency, TF over GST control)","1.3 fold enrichment (6-mer frequency, TF over GST control)","1.27 fold enrichment (6-mer frequency, TF over GST control)"
ACTTGC,"1.3 fold enrichment (6-mer frequency, TF over GST control)","1.48 fold enrichment (6-mer frequency, TF over GST control)","1.32 fold enrichment (6-mer frequency, TF over GST control)","1.44 fold enrichment (6-mer frequency, TF over GST control)","1.37 fold enrichment (6-mer frequency, TF over GST control)","1.47 fold enrichment (6-mer frequency, TF over GST control)","1.49 fold enrichment (6-mer frequency, TF over GST control)","1.52 fold enrichment (6-mer frequency, TF over GST control)"
TCTGAT,"1.22 fold enrichment (6-mer frequency, TF over GST control)","1.29 fold enrichment (6-mer frequency, TF over GST control)","1.29 fold enrichment (6-mer frequency, TF over GST control)","1.22 fold enrichment (6-mer frequency, TF over GST control)","1.23 fold enrichment (6-mer frequency, TF over GST control)","1.19 fold enrichment (6-mer frequency, TF over GST control)","1.21 fold enrichment (6-mer frequency, TF over GST control)","1.19 fold enrichment (6-mer frequency, TF over GST control)"
TAGCAC,"1.33 fold enrichment (6-mer frequency, TF over GST control)","1.21 fold enrichment (6-mer frequency, TF over GST control)","1.15 fold enrichment (6-mer frequency, TF over GST control)","1.14 fold enrichment (6-mer frequency, TF over GST control)","1.08 fold enrichment (6-mer frequency, TF over GST control)","1.09 fold enrichment (6-mer frequency, TF over GST control)","1.1 fold enrichment (6-mer frequency, TF over GST control)","1.02 fold enrichment (6-mer frequency, TF over GST control)"
CTCTTG,"1.53 fold enrichment (6-mer frequency, TF over GST control)","1.42 fold enrichment (6-mer frequency, TF over GST control)","1.23 fold enrichment (6-mer frequency, TF over GST control)","1.26 fold enrichment (6-mer frequency, TF over GST control)","1.27 fold enrichment (6-mer frequency, TF over GST control)","1.43 fold enrichment (6-mer frequency, TF over GST control)","1.35 fold enrichment (6-mer frequency, TF over GST control)","1.2 fold enrichment (6-mer frequency, TF over GST control)"
TCTTGG,"1.4 fold enrichment (6-mer frequency, TF over GST control)","1.43 fold enrichment (6-mer frequency, TF over GST control)","1.27 fold enrichment (6-mer frequency, TF over GST control)","1.27 fold enrichment (6-mer frequency, TF over GST control)","1.38 fold enrichment (6-mer frequency, TF over GST control)","1.31 fold enrichment (6-mer frequency, TF over GST control)","1.29 fold enrichment (6-mer frequency, TF over GST control)","1.19 fold enrichment (6-mer frequency, TF over GST control)"
